PNC inhibitor: blocks assembly of the perinucleolar compartment. PC3M PTB-GFP, PNC prevalence imaging, 16 h; stronger effect = lower value. activity change (PNC), negative = inhibition, % at 10 µM. actives 3.1% (n = 140,000);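 active means readout at or below -70, meaning at least 70% loss of cells showing the perinucleolar compartment, a nuclear body marking cancer cells; inconclusive means readout between -30 and a set limit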;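 further: plate controls were DMSO wells for no effect and camptothecin positive control wells for full effect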
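Compounds are pinned in duplicate onto adhered PC3M cells stably expressing GFP-tagged PTB and incubated 16 h at 37 C. Cells are then fixed, nuclei stained with Hoechst, and PNC-positive cells counted.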
ALDH1A1 inh: ALDH1A1 (human) enzyme inhibition | P00352 | Purified ALDH1A1, NADH fluorescence, propionaldehyde substrate | Potency, µM (series often up to 75.3 µM), inactives show at the top dose activity, negative = inhibition, most hits filed as inhibitors | actives 7.3% (n = 220,000);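 further: potency means the concentration at half of the fitted maximal effect; plate controls were no enzyme wells and a reference inhibitor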
HPGD inh: inhibitors of human 15-hydroxyprostaglandin dehydrogenase (HPGD). P15428. purified HPGD, NADH fluorescence kinetic, PGE2 substrate. Potency, µM, for the others: top-dose activity change, negative = inhibition, most hits filed as inhibitors. actives 4.3% (n = 150,000). AID 894; further: potency means the concentration at half of the fitted maximal effect
Target sequence (P15428 whole entry, looked up): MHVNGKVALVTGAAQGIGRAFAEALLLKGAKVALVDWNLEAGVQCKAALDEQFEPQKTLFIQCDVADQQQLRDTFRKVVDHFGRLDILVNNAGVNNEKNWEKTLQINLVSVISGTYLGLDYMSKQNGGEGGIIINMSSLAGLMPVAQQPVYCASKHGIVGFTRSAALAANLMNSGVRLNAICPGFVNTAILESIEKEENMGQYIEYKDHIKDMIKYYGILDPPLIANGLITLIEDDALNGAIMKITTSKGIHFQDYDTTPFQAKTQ
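NADH formation kinetics: reaction with 30 uM PGE2 and 1 mM NAD+ (final), 20 nM enzyme, Tris-HCl pH 8 with Tween 20, after 15 min compound preincubation at room temperature. Fluorescence change, last versus first of five reads.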
Numbers without * were called inactive; [ ] = dose if it differs, or a comment. A selection: hits, their analogues and other compounds. The true share with any hit is near 11%. Unless noted, the call rests on the fitted dose curve; in most records, active means well fitted inhibition curve with a large enough effect (not every such curve was filed as active); inconclusive means small, poorly fitted or top-dose-only effect, or another doubt; inactive means no such curve, though single readings can be large or run the other way. Unless noted, on the % scale 0 is the no-effect control and ±100 the full control effect.

For C=CCn1c(COc2ccc(Cl)cc2)nnc1SCC(=O)NCC(=O)OCC the results were PNC inhibitor -20.8, ALDH1A1 inh inconclusive and HPGD inh -2.7%.
`CCCCCCCc1cc2c(cn1)=C(OC)C(C)(OC(C)=O)C(=O)C=2Cl` (configuration not stated) gave ALDH1A1 inh -10.9% and HPGD inh -5.1%.
`O=C1c2ccc(O)c(O)c2C(=O)c2c(O)ccc(O)c21` gave ALDH1A1 inh inconclusive and HPGD inh 11.2µM*.
Screening CCN(CCNC(=O)C1CCN(S(=O)(=O)c2cccc3cccnc23)CC1)c1ccccc1 returned PNC inhibitor -25.1, ALDH1A1 inh 39.8µM* and HPGD inh -18.0%.
Screening O=C(O)c1ccccc1N/N=C/c1c(Sc2nnnn2-c2ccccc2)nc2ccccn2c1=O returned ALDH1A1 inh 2µM*.
For CC(=O)Oc1ccc(N2C(=O)CCC2=O)cc1 the results were PNC inhibitor 7.7, ALDH1A1 inh -4.3% and HPGD inh -9.7%.
CC(=O)c1cccc(NC(=O)c2ccc(NS(C)(=O)=O)cc2)c1 was read as PNC inhibitor -118.9*, ALDH1A1 inh 10.1% and HPGD inh 12.6µM*.
Screening NC(=O)c1cc2cc(Cl)ccc2oc1=Nc1cccc(C(F)(F)F)c1 returned PNC inhibitor 7.4, ALDH1A1 inh 6.2% and HPGD inh -3.3%.
`COc1ccc(NC(=O)Nc2ccccc2F)c(C)c1` gave ALDH1A1 inh -4.2%.
`O=C(NC(NC(=S)Nc1ccc(Cl)cc1)C(Cl)(Cl)Cl)c1ccco1` (configuration not stated) gave PNC inhibitor 4.2, ALDH1A1 inh inconclusive and HPGD inh -10.0%.
`Cc1cn2c(nc1=O)OC1C(O)C(COC(=O)c3ccccc3)OC12` (configuration not stated) gave PNC inhibitor -22.2, ALDH1A1 inh 3.16µM* and HPGD inh -0.6%.
For COC(=O)CN1C(=O)C2(OCCCO2)c2ccccc21 the results were PNC inhibitor -23.2, ALDH1A1 inh -6.7% and HPGD inh -7.5%.
Screening CC1CCCN(CCCNC(=O)CCn2nc(-c3ccccc3)ccc2=O)C1 (configuration not stated) returned PNC inhibitor 6.0, ALDH1A1 inh 22.4µM* and HPGD inh -14.5%.
For CCOC(=O)C(=O)/C(=C\N(C)C)c1onc(-c2ccccc2Cl)c1C(=O)OC the results were PNC inhibitor inconclusive, ALDH1A1 inh inconclusive and HPGD inh 14.1µM*.
For O=S(=O)(NC1CCCC1)c1ccc(S(=O)(=O)N(Cc2cccs2)CC2CCCO2)cc1 (configuration not stated) the results were PNC inhibitor 13.4, ALDH1A1 inh 25.1µM* and HPGD inh -16.3%.
Screening COc1ccc(C(NC(=O)/C=C/c2ccco2)c2ccc(OC)c(OC)c2)cc1OC returned PNC inhibitor inconclusive, ALDH1A1 inh inconclusive and HPGD inh -12.5%.
`Cc1ccc(NC2=NCC(=O)N2CCc2ccccc2)cc1C` gave PNC inhibitor -9.0, ALDH1A1 inh 3.6% and HPGD inh -11.5%.
Screening Cc1cccc(C(OC(=O)c2ccco2)C(=O)NCc2ccccc2)n1 (configuration not stated) returned PNC inhibitor inconclusive, ALDH1A1 inh -8.8% and HPGD inh -13.2%.
For CN1CCN(C(=O)CCCOc2cc(=O)n(C)c3ccccc23)CC1 the results were PNC inhibitor inconclusive, ALDH1A1 inh 5.2% and HPGD inh -6.3%.
For COc1c(C)cccc1C(=O)Nc1ccc(N2CCOCC2)c(Cl)c1 the results were PNC inhibitor inconclusive, ALDH1A1 inh -11.5% and HPGD inh -27.2%.
For O=C(/C=C/c1ccccc1Cl)NC(=S)Nc1ccccc1C(=O)NC1CCCCC1 the results were PNC inhibitor 27.8, ALDH1A1 inh 22.4µM* and HPGD inh 28.2µM*.
N#C/C(=C/c1cccn1-c1cccc(C(=O)O)c1)c1ccc(F)cc1 was read as ALDH1A1 inh -9.4%.
For C=CCNC(=O)c1ccccc1NC(=O)Cc1ccccc1[N+](=O)[O-] the results were PNC inhibitor 28.8 and ALDH1A1 inh 7.3%.
`CC(C)Cc1csc(NC(=O)c2ccc(F)cc2)c1C(=O)O` gave PNC inhibitor 55.6, ALDH1A1 inh 3.0% and HPGD inh 25.1µM*.
For CN1CCN(C(=O)C2CCC(CNS(=O)(=O)c3cccc4cccnc34)CC2)CC1 (configuration not stated) the results were PNC inhibitor -0.1, ALDH1A1 inh 0.0% and HPGD inh 15.8µM*.
N#Cc1cc2c(nc1SCC(O)CS(=O)(=O)Cc1ccc(Cl)cc1)CCCC2 (configuration not stated) was read as PNC inhibitor -9.8, ALDH1A1 inh inconclusive and HPGD inh -25.2%.
`O=C(CCc1nc2ccccc2c(=O)[nH]1)OCC(=O)N1CCN(S(=O)(=O)c2ccccc2)CC1` gave PNC inhibitor 41.9, ALDH1A1 inh -3.4% and HPGD inh 3.3%.
CC(=O)Nc1ccc(OCC(O)CN2CCN(c3cccc(Cl)c3)CC2)cc1 (configuration not stated) was read as PNC inhibitor -5.8, ALDH1A1 inh 6.9% and HPGD inh -2.5%.
For Cc1ccc(NC(=O)CSc2nnc(-c3cccnc3)n2-c2ccc(C)cc2)cc1 the results were PNC inhibitor 4.1, ALDH1A1 inh 5.9% and HPGD inh -13.4%.
For CC(=O)Nc1cccc(NC(=O)CSc2nc3ccccc3o2)c1 the results were PNC inhibitor 31.7, ALDH1A1 inh -0.4% and HPGD inh -5.9%.
Cc1c(N=NC2=C(O)CC(C)(C)CC2=O)c(=O)n(-c2ccccc2)n1C was read as ALDH1A1 inh 10µM*.
Screening CC(CO)(CO)N=Cc1cc(I)cc(I)c1O returned ALDH1A1 inh -11.5%[13.5 µM] and HPGD inh -8.5%.
Screening CCNC(=O)c1c(C)nc2ccccn12 returned PNC inhibitor 4.6, ALDH1A1 inh 2.6% and HPGD inh -15.8%.
Screening Nc1ccc(C(=O)c2cccs2)cc1[N+](=O)[O-] returned ALDH1A1 inh -7.9%.
For O=C(O)c1cc(=O)[nH]c(SCc2ccccc2)n1 the results were ALDH1A1 inh -12.8%[13.5 µM] and HPGD inh -9.3%.
Screening Cc1ccccc1CN(CC1CCC(C(=O)O)CC1)C(=S)Nc1ccccc1F (configuration not stated) returned ALDH1A1 inh -6.9%.
COc1ccc(/C=N/n2cnc3c([nH]c4ccccc43)c2=O)cc1COc1ccccn1 was read as ALDH1A1 inh -4.2%.
Cc1ccc(Sc2ccc(NC(=O)CCl)cc2)cc1C was read as PNC inhibitor -6.3, ALDH1A1 inh 2µM* and HPGD inh inconclusive.
For CCS(=O)(=O)CCSc1nc2ccccc2o1 the results were PNC inhibitor -18.4, ALDH1A1 inh 3.8% and HPGD inh -6.8%.
Screening COc1ccc(CC(=O)OCC(=O)NCc2ccccc2Cl)cc1OC returned ALDH1A1 inh 3.7%.
`CCOc1ccccc1C1C(C(N)=O)=C(C)Nc2nc(-c3cccc(C)c3)nn21` (configuration not stated) gave PNC inhibitor inconclusive, ALDH1A1 inh 20µM* and HPGD inh -6.6%.
For CCOc1ccc(C(=O)Nc2cccc(NC(=O)c3cccs3)c2)cc1[N+](=O)[O-] the results were PNC inhibitor 30.9, ALDH1A1 inh inconclusive and HPGD inh -26.9%.
CC(=O)c1cccc(N(CC(=O)N2CCCC2)S(C)(=O)=O)c1 was read as PNC inhibitor 35.7, ALDH1A1 inh 25.1µM* and HPGD inh 0.1%.
Screening CC1(C)CC(/C=C/c2ccccc2)=Nc2ccccc2N1 returned ALDH1A1 inh -7.3%.
